We go through 35 molecules from PubChem BioAssay (NCATS).

Structures are written as SMILES. “And” between values parts separate entries of the source, which are not always exact repeats. Equal values may be shown once. Records with an inconclusive call do not appear. The source made the active and inactive calls. Calls come from the whole dose curve; as a rule, active = well fitted curve in the direction sought with a large enough effect; inconclusive = small, poorly fitted or top-dose-only effect, or another doubt; inactive = no such curve, though single readings can be large or run the other way.
% is set by controls: 0 for no effect and ±100 for the full control effect; potency is the fitted concentration of half-maximal effect.

The test is described as follows: qHTS Assay for Identifying Gametocytocidal Compounds (AID 743244).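 For max response: actives lower the fluorescent signal which means gametocytes are killed.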 The following applies: P. falciparum 3D7 stage III-V gametocytes, alamarBlue, 72 h; max response: active compounds read low. The method, boiled down:
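Viability read-out was resazurin reduction (alamarBlue, 24 h) measured at Ex 525/Em 598 nm. Beforehand, late-stage (III-V) 3D7 P. falciparum gametocytes at 20,000 cells/well were incubated with compound 72 h at 37C under 5% CO2.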
Background: qHTS replaces the single test concentration by a dilution series.
As for `CNS(=O)(=O)Cc1ccc2[nH]cc(CCN(C)C)c2c1`, the max response was 0.507% (inactive).

With `CO[C@@H]1[C@@H](OC(N)=O)[C@@H](O)[C@H](Oc2ccc3c(O)c(NC(=O)c4ccc(O)c(CC=C(C)C)c4)c(=O)oc3c2C)OC1(C)C`, the max response is 1.46% (inactive).

`CN1CCN(c2c(F)cc3c(=O)c(C(=O)O)cn4c3c2OCN4C)CC1`: the max response is 0.61% (inactive).

Take `COC(=O)Nc1nc2ccc(C(=O)c3ccccc3)cc2[nH]1`: the max response was -6.13% (inactive).

Regarding `CN1CCN(c2c(F)cc3c(=O)c(C(=O)O)cn(CCF)c3c2F)CC1`, the max response is 1.63% (inactive).

For `CCCCCCNC(=O)n1cc(F)c(=O)[nH]c1=O`, the max response is -3.88% (inactive).

On to `CC(C)(Sc1cc(C(C)(C)C)c(O)c(C(C)(C)C)c1)Sc1cc(C(C)(C)C)c(O)c(C(C)(C)C)c1`, for which the max response is -1.03% (inactive).

Regarding `O=S(=O)(O)CCS`, the max response was -4.29% (inactive).

Take `COc1cccc(N(C)C(=S)Oc2ccc3c(c2)CCCC3)n1`: the max response is -0.766% (inactive).

In the case of `CCn1cc(C(=O)O)c(=O)c2cc(F)c(N3CCNCC3)cc21`, the max response is 1.43% (inactive) and -0.58% (inactive).

Regarding `O=C(O)c1ccc(-n2nc(-c3ccccc3O)nc2-c2ccccc2O)cc1`, the max response is -16.4% (inactive).

On to `CC(=O)[C@H]1CC[C@H]2[C@@H]3CC=C4C[C@@H](O)CC[C@]4(C)[C@H]3CC[C@]12C`, for which the max response is 11.7% (inactive).

Consider `COc1ccccc1OCC(O)COC(N)=O` (stereo not given), for which the max response is -1.63% (inactive).

As for `CCC(=O)O[C@]1(C(=O)SCF)[C@H](C)C[C@H]2[C@@H]3C[C@H](F)C4=CC(=O)C=C[C@]4(C)[C@@]3(F)[C@@H](O)C[C@@]21C`, the max response was -5% (inactive).

Turning to `CC[C@H](NC(C)C)[C@H](O)c1ccc(O)c2[nH]c(=O)ccc12`, the max response is 0.956% (inactive).

On to `CCOC(=O)[C@H](CCc1ccccc1)N[C@H]1CS[C@H](c2cccs2)CN(CC(=O)O)C1=O`, for which the max response was 3.7% (inactive).

For `O=NN(CCCl)C(=O)NC1CCCCC1`, the max response was -7.36% (inactive).

On to `COc1ncnc(NS(=O)(=O)c2ccc(N)cc2)c1OC`, for which the max response was -8.03% (inactive).

`O=P(O)(O)C(O)(Cc1cccnc1)P(=O)(O)O`: the max response is 8.36% (inactive).

`Nc1nc(=S)c2[nH]cnc2[nH]1`: the max response was 3.77% (inactive) and 7.36% (inactive).

Consider `Nc1[nH]c(=O)ncc1F`, for which the max response was -2.11% (inactive).

For `COC(=O)Nc1nc2ccc(Sc3ccccc3)cc2[nH]1`, the max response was 2.65% (inactive).

`CNC1CCCN(c2c(F)cc3c(=O)c(C(=O)O)cn(C4CC4)c3c2OC)C1` (stereo not given): the max response is -8.7% (inactive).

For the molecule `COc1ccc(C(=O)CC(=O)c2ccc(C(C)(C)C)cc2)cc1`, the max response was 7.37% (inactive).

For the molecule `COc1cnc(NS(=O)(=O)c2ccc(N)cc2)nc1`, the max response is 7.05% (inactive).

For `Nc1nc(F)nc2c1ncn2[C@@H]1O[C@H](CO)[C@@H](O)[C@@H]1O`, the max response was 0.368% (inactive) and 0.376% (inactive).

Turning to `CCCN[C@H]1CCc2nc(N)sc2C1`, the max response was -5.22% (inactive).

Turning to `O[C@@H](CNC[C@H](O)[C@H]1CCc2cc(F)ccc2O1)[C@@H]1CCc2cc(F)ccc2O1`, the Potency is 11.2 µM (active).

On to `CC(C)OC(=O)C(C(=O)OC(C)C)=C1SC=CS1`, for which the max response was 13.6% (inactive).

As to `O=C(O)c1cccnc1`, the max response is 3.31% (inactive).

As to `COc1c(N2CCNC(C)C2)c(F)cc2c(=O)c(C(=O)O)cn(C3CC3)c12` (stereo not given), the max response is -5.93% (inactive).

Turning to `Oc1c(Cl)cc(Cl)c2cccnc12`, the Potency is 7.08 µM (active).

Regarding `CC(C(=O)O)c1ccc2c(c1)CC(=O)c1ccccc1S2` (stereo not given), the max response was 43% (inactive).

For the molecule `Cc1cccc(Nc2ccncc2S(=O)(=O)NC(=O)NC(C)C)c1`, the max response was -10.6% (inactive).

On to `CCOC(=O)c1ccc(OC(=O)CCCCCN=C(N)N)cc1`, for which the max response is -8.62% (inactive).
